Where “and” joins values, the source holds several entries; their conditions need not be identical. Equal values may be shown once. About 79,000 compounds went through this panel and 15% of them were active in at least one assay; those are over-represented in the sample as a whole. Calls of active or inactive are those of the source. No stated cut-off is given here; in the data, active means growth inhibition above about 70%; inactive means the rest.
Experiments:
[1] = NCI Yeast Anticancer Drug Screen. Data for the rad50 strain (AID 155);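 further: 0% = growth of vehicle-only cultures of the same strain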; conditions: S. cerevisiae rad50 strain growth inhibition; at 50.0 µM; stronger effect = higher value
How it was run: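 Inhibition values express reduced yeast growth in compound-treated cultures relative to vehicle-treated controls.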

[2] = NCI Yeast Anticancer Drug Screen. Data for the mec2-1 strain (AID 157); conditions: S. cerevisiae mec2-1 strain, at 50.0 µM, stronger effect = higher value
How it was run: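 Cells of the genetically defined mec2-1 yeast strain are incubated with test compound. Inhibition of growth is calculated against vehicle-treated controls.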

[3] = NCI Yeast Anticancer Drug Screen. Data for the sgs1 mgt1 strain (AID 161);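 further: 0% = growth of cultures given vehicle only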; conditions: S. cerevisiae sgs1 mgt1 strain, at 50.0 µM, stronger effect = higher value
How it was run: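 Genetically altered yeast, compound exposure, growth inhibition relative to vehicle.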

[4] = NCI Yeast Anticancer Drug Screen. Data for the cln2 rad14 strain (AID 165);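 further: 0% = growth equal to vehicle treated cultures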; conditions: S. cerevisiae cln2 rad14 strain, at 50.0 µM, stronger effect = higher value
How it was run: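 The screen exposed genetically defined yeast (cln2 rad14) to test compounds and scored growth inhibition relative to vehicle-treated controls.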

[5] = NCI Yeast Anticancer Drug Screen. Data for the bub3 strain (AID 167); conditions: S. cerevisiae bub3 mutant strain, at 50.0 µM, stronger effect = higher value
How it was run: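 Steps: expose the mutant yeast strain to compound; grow alongside vehicle-treated cultures; measure growth; express inhibition against the vehicle cultures.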

[6] = NCI Yeast Anticancer Drug Screen. Data for the mlh1 rad18 strain (AID 175); conditions: S. cerevisiae mlh1 rad18 strain growth inhibition; at 50.0 µM; stronger effect = higher value
How it was run: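 Compound-treated yeast growth, normalised to vehicle controls. Strain bears defined DNA repair mutations.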

Measured: growth inhibition

CC1=C(O)C(=O)[C@@H]2O[C@@H]2C1=O
inactive: [1] 42% | [2] 29.6% | [3] 43.8% | [4] 14% | [5] 31.3% | [6] -35.4%

OP(=S)(OCc1ccccc1)OCc1ccccc1
inactive: [1] 18.9% | [2] 19.6% | [3] 5.95% | [4] -13.8% | [5] 17.9% | [6] 4.55%

CC1C2Cc3ccc(O)cc3C1(C)CCN2C (configuration not stated)
inactive: [1] 37% | [2] 29.6% | [3] 30.6% | [4] 17.6% | [5] 35% | [6] 16.1%

COc1cccc(N2C(=O)C3C(C2=O)C2(Cl)C(Cl)=C(Cl)C3(Cl)C2(Cl)Cl)c1 (configuration not stated)
inactive: [1] 58.4% | [2] 45.2% | [3] 53.5% | [4] 10.1% | [5] 19.4% | [6] 49.8%

COc1cc(C2c3cc4c(cc3OC(NCCO)C2C)OCO4)cc(OC)c1O (configuration not stated)
inactive: [1] 6.1% | [2] -11.5% | [3] -14.3% | [4] 9.25% | [5] -18.1% | [6] -0.65%

c1ccc2c(c1)oc1ccccc12
inactive: [1] 2.05% | [2] 11.3% | [3] 7.2% | [4] -64.5% | [5] 4% | [6] -4.1%

O=C(SCC(NSc1ccccc1[N+](=O)[O-])C(=O)O)c1ccccc1 (configuration not stated)
inactive: [2] 56.6% | [4] 8.45% | [5] 6.5% | [6] 47.9%
active: [1] 88.5% | [3] 75.4%

[C-]#[O+].[C-]#[O+].[C-]#[O+].[C-]#[O+].[W].c1ccc([PH+](CC[PH+](c2ccccc2)c2ccccc2)c2ccccc2)cc1
inactive: [1] -2.9% | [2] 5.2% | [3] -10.4% | [4] -8% | [5] -7.5% | [6] 8.95%

CC(=O)[O-].[Ni].c1ccc(/C(=N\Nc2ccccn2)c2ccccn2)cc1
inactive: [1] 19.8% | [2] 3.15% | [3] 4.25% | [4] -3.7% | [5] -4.6% | [6] 18.6%

CNC(=O)Oc1cccc2c1C(=O)OC2=O
inactive: [1] -2.7% | [2] 4.25% | [3] -6.55% | [4] -25.1% | [5] 2.15% | [6] 7.1%

O=c1cc[cH-]o1.[C-]#[O+].[C-]#[O+].[C-]#[O+].[C-]#[O+].[C-]#[O+].[C-]#[O+].[CH-]=O.[Co+2].[Co]
inactive: [1] -14.5% and -3.2% | [2] -4.15% and 4.75% | [3] 0.5% and -6.75% | [4] -10.5% and 6.25% | [5] -8.4% and 21.8% | [6] 9.6% and 4.05%

c1cc2c(c(NC3=NCCO3)c1)CCCC2
inactive: [1] 3.4% and 5.65% | [2] 1.05% and -2.1% | [3] -2.5% and 6.05% | [4] -45.5% and 0.05% | [5] -5.35% and 39.4% | [6] -1.1% and -6.15%

CC(C)(C)C1COP(=O)(Oc2ccccc2)OC1 (configuration not stated)
inactive: [1] 2.35% | [2] 7.55% | [3] -4.5% | [4] -13.8% | [5] 19.4% | [6] 3.6%

O=P(O)(O)C(O)c1ccccc1 (configuration not stated)
inactive: [1] -20.1% | [2] -31.9% | [3] -15.4% | [4] -1.9% | [5] -19.2% | [6] 17.6%

CCC1(/C(C)=C/C(C)C)C(=O)NC(=O)NC1=O
inactive: [1] 15.8% and 16.3% | [2] 12.8% and 4.6% | [3] 1% and 6.15% | [4] 8.8% and -11.4% | [5] 4.65% and 2.35% | [6] 4.15% and 5.05%

CCNC(=S)S
inactive: [1] -7.35% | [2] -8.4% | [3] -13.1% | [4] -0.6% | [5] -2.25% | [6] -3.75%

[Cl][Pd]([Cl])([Cl])[Cl].[NH-]CC[NH-].[NH-]CC[NH-].[Pd+2]
inactive: [1] 28.7% | [2] 16.9% | [3] 32% | [4] -3.5% | [5] 26.4% | [6] 54.7%

CC(=O)OC1CCC2(C)C3CCC4(C)C(c5ccc(=O)oc5)CC5OC54C3CCC2(O)C1 (configuration not stated)
inactive: [1] 40% | [2] 2.75% | [3] 19.6% | [4] -1.8% | [5] -2.2% | [6] 2.3%

CN1CCCC2(CCCc3ccccc32)C1 (configuration not stated)
inactive: [1] 14.2% | [2] -33.1% | [3] -25.9% | [4] 15.3% | [5] -13.3% | [6] -5.2%

O=NN1CCCC1C(=O)O (configuration not stated)
inactive: [1] -10.8% and 0.75% | [2] -16.6% and -11.8% | [3] -14.2% and -12% | [4] 10.1% and 3.9% | [5] 3.45% and 1.65% | [6] -14% and -2.15%

COc1ccc(N2CC=C(c3ccccc3)OP2(=O)N2CC2)cc1 (configuration not stated)
inactive: [1] -20.4% | [2] 25.9% | [3] 5.9% | [4] 18.2% | [5] 0.95% | [6] -7.7%

CC(c1ccccc1)N1CCN(C(C)c2ccccc2)CC1 (configuration not stated)
inactive: [1] 2.75% | [2] -34.5% | [3] -31.7% | [4] 26.4% | [5] -30% | [6] 4.95%

CC[C@H]1CN2CCc3c([nH]c4ccccc34)[C@@H]2C[C@@H]1/C(=C/OC)C(=O)OC (tested in a mixture with another compound)
inactive: [1] -23.2% | [2] -25.6% | [3] -24.6% | [4] 3.6% | [5] -32.9% | [6] -13.9%

CC1OC(O[C@@H]2C=C3CC[C@@H]4[C@H](CC[C@]5(C)[C@@H](c6ccc(=O)oc6)CC[C@]45O)[C@@]3(C)CC2)C(O)C(O)C1O (some centres not stated)
inactive: [1] 2.85% | [2] -37.5% | [3] -25% | [4] 13.1% | [5] -15.9% | [6] 4.7%

O=C(COc1ccc(Cl)c(Cl)c1)Nc1ccc[n+](Cc2c(Cl)cccc2S(=O)(=O)F)c1
inactive: [1] 14.8% | [2] 22.1% | [3] -17.7% | [4] 39.9% | [5] -1.5% | [6] 5.35%

O=C([O-])C[SH2+].[Co+3].[NH-]CC[NH-].[NH-]CC[NH-].[O-][Cl+3]([O-])([O-])O
inactive: [1] 7.4% | [2] 20.1% | [3] 14.3% | [4] -16.6% | [5] 17.4% | [6] 20.4%

CCCCCCCCCC[C@@H](O)[C@@H]1CC[C@@H]([C@@H]2CC[C@@H]([C@@H](O)CCCCCCCCCC[C@H](O)CC3=CC(C)OC3=O)O2)O1 (some centres not stated)
inactive: [1] -3.45% | [2] -0.4% | [3] 18.8% | [4] 31% | [5] -11.7% | [6] -21.9%

COC1=CC2C3Cc4c(-c5cc(OC)c(O)c6c5CC5C7C=C(OC)C(=O)CC67CCN5C)cc(OC)c(O)c4C2(CCN3C)CC1=O (configuration not stated)
inactive: [1] -2.7% and -3.05% | [2] 1.25% and 2.55% | [3] -2.75% and -13.1% | [4] 0.25% and -10.2% | [5] -2.45% and -0.65% | [6] 3.7% and 12.1%

[C-]#[O+].[C-]#[O+].[C-]#[O+].[C-]#[O+].[Cr].c1ccc([PH+](c2ccccc2)c2ccccc2)cc1.c1ccc([PH+](c2ccccc2)c2ccccc2)cc1
inactive: [1] -4.4% | [2] 8.05% | [3] -8.95% | [4] -3.35% | [5] -5.4% | [6] -1.55%

NC(=NC(c1ccccc1)c1ccccc1)N[N+](=O)[O-]
inactive: [1] -4.1% | [2] 5.3% | [3] -12.6% | [4] 2.95% | [5] 7.45% | [6] -17.9%

CC(C)NC(C)C(C)c1ccccc1 (configuration not stated)
inactive: [1] 5.95% | [2] -3.15% | [3] 0.1% | [4] -11.9% | [5] -10.2% | [6] 11%

[Ni+2].[O-]c1ccc(Cl)cc1C=NCc1ccccn1.[O-]c1ccc(Cl)cc1C=NCc1ccccn1
active: [1] 94.3% | [2] 96.7% | [3] 97.5% | [4] 86.9% | [5] 96.5% | [6] 97.5%

COc1cccc2c1C(=O)c1c(O)c3c(c(O)c1C2=O)CC(O)(C(C)=O)CC3OC1CC([N+](C)(C)C)C(O)C(C)O1 (configuration not stated)
active: [1] 97% | [2] 98.5% | [3] 97.9% | [4] 92.5% | [5] 98.3% | [6] 95.8%

Cc1cccc(C(=O)[O][Pb]([CH3])([CH3])[CH3])c1
inactive: [1] 16.1% | [2] -53.7% | [3] 21% | [4] -20% | [5] -9.65% | [6] 36.2%

CC(C)(C)c1cc(O)ccc1O
inactive: [1] 22.5% | [2] -1.55% | [3] -29.1% | [4] -0.25% | [5] -25.7% | [6] 24.5%

COC(=O)/C=C/[C@@H]1[C@H](C)N1S(=O)(=O)c1ccc(C)cc1 (some centres not stated)
inactive: [1] -9.7% | [2] -11.3% | [3] 11.7% | [4] 6.95% | [5] 13.9% | [6] -23.5%

CCC(=O)C1(c2ccccc2)CCN(C)CC1
inactive: [1] -20.7% | [2] -35.7% | [3] 12.8% | [4] -16.5% | [5] -12.9% | [6] 6.7%
